The supplement of paper PMC3334620
In all, about 33,000 sequences were measured (“E-score (-0.5 to 0.5)”: median about -0.04, highest 2% from about 0.36 on). This is one part of a sample in which the highest values are shown more often than they occur.

Target: T1, Hmlalpha2 (UniProt P0CY09)
T1 sequence: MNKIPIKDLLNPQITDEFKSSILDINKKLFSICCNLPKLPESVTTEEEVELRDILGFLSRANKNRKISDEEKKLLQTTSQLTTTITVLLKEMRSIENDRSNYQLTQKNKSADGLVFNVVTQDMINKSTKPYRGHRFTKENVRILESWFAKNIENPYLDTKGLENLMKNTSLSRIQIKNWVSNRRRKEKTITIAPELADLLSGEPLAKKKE
Assay: PBM E-score (8-mer binding enrichment) (E-score (-0.5 to 0.5)); higher = stronger / more preferred TF binding
Details: protein concentration: 200 nM; construct: GST-full length
Description: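 Universal 'all 10-mer' protein binding microarrays (Agilent AMADID 015681) probed with GST-tagged S. cerevisiae TFs (full-length or DBD) made by in vitro transcription/translation (PURExpress), about 100-200 nM. Bound TF was detected with fluorescent anti-GST. Each ungapped 8-mer (which stands for itself and its reverse complement) is scored by the PBM enrichment score (E-score), a modified Wilcoxon-Mann-Whitney statistic from -0.5 to +0.5, computed with the Universal PBM Analysis Suite. Scale: above 0.35 generally sequence-specific binding.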

| Sequence | PBM E-score |
| --- | --- |
| AATCGTAC | 0.102 |
| CGCTTACA | 0.287 |
| AAGACGAT | 0.0721 |
| ACACGTCG | 0.302 |
| GTATATAA | 0.29 |
| AATACACT | 0.326 |
| GCGATGTA | 0.366 |
| GCGATGAA | 0.0458 |
| GTGGACCA | -0.0852 |
| CGCTCTCA | -0.165 |
| CTTTTACC | 0.139 |
| ATGGTTAA | 0.139 |
| AGTACACA | 0.387 |
| ACAGTCTG | -0.159 |
| ACACGCGC | 0.304 |
| CACAGGTC | -0.101 |
| GCACGCTA | -0.192 |
| ACAATTCT | 0.156 |
| TACTCTCA | 0.103 |
| ATTTTTAC | 0.368 |
| ACAATTAA | 0.214 |
| ATAACACA | 0.439 |
| GGCATGCA | 0.128 |
| ATGTTTAC | 0.433 |
| ACCGAGGC | -0.359 |

| Sequence | PBM E-score |
| --- | --- |
| CTTAACAC | 0.419 |
| ACACAACG | 0.377 |
| TACGCGCA | 0.252 |
| CAGTTTGC | -0.118 |
| GGGCGTAA | 0.0836 |
| ATGTTAAT | 0.447 |
| AGTGTCAA | 0.134 |
| CTATGTGA | 0.172 |
| ACATGTTG | 0.45 |
| TAGGCGGA | 0.0174 |
| AAGTAATA | 0.24 |
| ACCATTAG | -0.0407 |
| AGTCTCTC | -0.306 |
| TAAGTCGA | -0.0631 |
| GTGTTTTA | 0.355 |
| AGAACTAA | 0.189 |
| ACACACCA | 0.369 |
| CGGGGCGC | -0.244 |
| CCAATACA | 0.313 |
| TGACATAA | 0.319 |
| GGATAGGA | -0.212 |
| AGGTACAT | 0.288 |
| AAGTTATG | 0.256 |
| AATGTAAG | 0.294 |
| GTATTACA | 0.403 |

| Sequence | PBM E-score |
| --- | --- |
| CTGTAGAC | 0.104 |
| ACGACCCC | -0.127 |
| TACACATA | 0.408 |
| GAAAATTC | -0.0326 |
| AAACTGGG | -0.278 |
| AAGCTACA | 0.158 |
| GCGTTATA | 0.218 |
| GTCATGTA | 0.442 |
| GGGTGTAC | -0.0223 |
| GACGCGGA | 0.0365 |
| GAAGCGGC | -0.131 |
| CGATTGCG | -0.0285 |
| ATCTTTCA | 0.0227 |
| CTTCTGCA | -0.0586 |
| AGTAGTGC | -0.153 |
| AGTCTATC | -0.0461 |
| CTTGCCTA | -0.112 |
| ATCTCCTG | -0.0358 |
| GTATAAAA | 0.282 |
| ATACGCAA | 0.347 |
| ATGACGCC | -0.105 |
| CCAATGCG | -0.181 |
| CCCCCTAC | -0.279 |
| ATAACAGG | 0.194 |
| CAGCTGTA | -0.117 |

| Sequence | PBM E-score |
| --- | --- |
| CAGTTCTC | -0.179 |
| CCTGTACA | 0.304 |
| AACATGAA | 0.397 |
| ATCGGGGC | -0.175 |
| ATCGTGTA | 0.475 |
| CCAAGCGC | -0.0307 |
| GACTCTGC | -0.314 |
| AAGCGTGA | -0.0159 |
| GTAATAAC | 0.392 |
| GGTTAACC | -0.142 |
| GATGTAGA | 0.314 |
| AACTACAG | 0.0948 |
| ACAACAAG | 0.298 |
| ACATGTTA | 0.461 |
| ATTGTACC | 0.0764 |
| AAAGAATC | -0.124 |
| ACTCCTCC | -0.17 |
| GTTTTTAA | 0.279 |
| CCACGGTA | -0.0423 |
| GACACGGA | 0.224 |
| CTATTGCA | 0.117 |
| ACTACGCT | 0.106 |
| AACATGCG | 0.399 |
| GCGTCTCC | -0.033 |
| AAACCGAG | -0.204 |

| Sequence | PBM E-score |
| --- | --- |
| CATACACA | 0.336 |
| AACACACT | 0.313 |
| CGAAGAAG | -0.0393 |
| ATCTACAA | 0.307 |
| TCAAGCCA | -0.0161 |
| ATAATACA | 0.38 |
| AATGTAGA | 0.301 |
| CATGTAGA | 0.472 |
| ATGCTAAT | 0.167 |
| ACTTAGAT | 0.132 |
| CTATGTAC | 0.401 |
| CATGTTAC | 0.41 |
| GCGAAACC | 0.104 |
| AGTAATAA | 0.257 |
| AGAGCTCC | -0.252 |
| AACATGGG | 0.415 |
| AAGGCTTC | -0.116 |
| GGACTAGA | -0.227 |
| ACTACTTG | 0.154 |
| CTGATTAA | 0.141 |
| ACGTAATC | 0.392 |
| GCTAGCGA | -0.117 |
| GTGTATGA | 0.262 |
| AAGTTGCA | 0.109 |
| CTGTTATC | -0.00298 |

| Sequence | PBM E-score |
| --- | --- |
| CTGTACAC | 0.291 |
| CCGTGTAG | 0.452 |
| ATAGCAGA | 0.00582 |
| CGAGGCAA | 0.126 |
| TCATGCCA | 0.0681 |
| CTGTAACA | 0.223 |
| ACATGTCG | 0.343 |
| CATACCTC | 0.0518 |
| TCTTTACA | 0.445 |
| GTACACGA | 0.425 |
| CTGCCTGC | -0.252 |
| CTCTGCCA | -0.219 |
| CTTACTCA | -0.0475 |
| AATACACG | 0.473 |
| AACACACG | 0.319 |
| ACCCGAGA | -0.255 |
| CGTTTACC | 0.0999 |
| ATGTTATG | 0.425 |
| AGGTCCAA | -0.112 |
| TGTTAAAA | 0.43 |
| CGAATATA | -0.00331 |
| AAGTAAAT | 0.341 |
| GACATGTA | 0.423 |
| ACGAGGGA | -0.0452 |
| ATGTTAGC | 0.342 |

| Sequence | PBM E-score |
| --- | --- |
| CCATGTTC | 0.275 |
| CAACTGCG | -0.126 |
| ATACATGG | 0.451 |
| CTCACACA | 0.114 |
| CCGTGTCC | 0.0408 |
| GAAGGACC | -0.245 |
| AACGCGTG | 0.336 |
| GGCGTGTA | 0.464 |
| ATTCTACG | 0.157 |
| CCACATGA | 0.109 |
| AGAAGGAA | -0.351 |
| AACATAAA | 0.28 |
| TGTAATAA | 0.45 |
| CACTACAC | 0.394 |
| AGGTAAAG | 0.19 |
| AAACGCTC | -0.144 |
| CATGTCAG | 0.314 |
| CGGTGTTA | 0.253 |
| ACATATTA | 0.389 |
| GAACTCTA | 0.123 |
| GGTATTAA | 0.083 |
| GGGTATCA | -0.118 |
